Data taken from PubChem BioAssay AID2284143 (EPA ToxCast).
Active and inactive are the calls of the source. How the source made its calls: active means hit-call score of the fitted dose curve at least 0.9, where 1 is the maximum; inactive means score below 0.9.

These compounds were tested against human Adenosine Receptor A2A, ADORA2A (gene 135) (UniProt P29274) (assay: ERF_FR_GPCR_hADORA2A: Eurofins (ERF) G Protein-Coupled Receptor (GPCR) Radioligand Binding LeadHunter Assay for human Adenosine Receptor A2A Agonism, conducted at France lab site).
human Adenosine Receptor A2A, ADORA2A (gene 135), sequence (P29274 whole entry, looked up): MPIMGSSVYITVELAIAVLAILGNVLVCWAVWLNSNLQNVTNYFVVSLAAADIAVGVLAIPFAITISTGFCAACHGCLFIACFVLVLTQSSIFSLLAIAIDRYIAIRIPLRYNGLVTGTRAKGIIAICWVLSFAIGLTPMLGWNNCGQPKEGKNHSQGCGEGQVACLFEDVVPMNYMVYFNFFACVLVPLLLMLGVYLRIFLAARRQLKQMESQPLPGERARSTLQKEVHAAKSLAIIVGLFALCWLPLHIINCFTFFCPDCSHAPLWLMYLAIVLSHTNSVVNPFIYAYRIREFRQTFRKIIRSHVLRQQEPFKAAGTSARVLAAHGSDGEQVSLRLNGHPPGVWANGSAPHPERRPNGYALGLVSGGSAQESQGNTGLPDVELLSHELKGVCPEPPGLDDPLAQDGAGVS
Experimental: ERF_FR_GPCR_hADORA2A is a biochemical, single-readout assay that uses extracted gene-proteins in a cell-free assay. Measurements were taken 2 hour after chemical dosing in a 96-well plate. See A2A Human Adenosine GPCR Binding (Agonist Radioligand) Assay, Cerep.ERF_FR_GPCR_hADORA2A is an assay component calculated from the ERF_FR_GPCR_hADORA2A assay. It is designed to measure radioligand binding using a type of binding reporter as detected by scintillation counting with radiometry technology.Data from the assay component ERF_FR_GPCR_hADORA2A was analyzed at the assay endpoint, ERF_FR_GPCR_hADORA2A, in the positive analysis fitting direction relative to DMSO as the negative control and baseline of activity. Using a type of binding reporter, gain-of-signal activity can be used to understand changes in binding as they relate to gene ADORA2A. To generalize the intended target to other relatable targets, this assay endpoint is annotated to the gpcr intended target family, where the subfamily is adenosine.
Human cells are incubated for 60 minutes in room temprature, using [3H]CGS 21680 ligand at 6 Kd (nM) with NECA control inhibitor.Test Sample Requirements: Minimum for 1) Screen: 60 ul of 10 mM stock -OR- 1 mg (pre-weighed) for […] uM final testing. 2) Dose Response: 90 ul of 10 mM stock -OR- 1 mg (pre-weighed) for a top concentration at 10 uM.
For `O=C(/C=C/c1ccc(O)cc1)CC(=O)/C=C/c1ccc(O)cc1`, the AC50 was 421 nM (active).
